The structures appear in SMILES notation. Records with an inconclusive call do not appear. Unmarked numbers belong to inactive results. Calls of active or inactive are those of the source. Calls follow the shape of the full dose curve.
% is scaled to controls: 0 for no effect and ±100 for the full control effect.

For the assay, the target named is Nucleoprotein (Lymphocytic choriomeningitis virus (strain Armstrong)) (UniProt P09992). In words: qHTS for Inhibitors of the Functional Ribonucleoprotein Complex (vRNP) of Lymphocytic Choriomeningitis Arenaviruses (LCMV): LCMV Primary Screen - GLuc reporter signal (AID 1347086). Also: nearly all actives have a fitted effect of over 70% in size. The note with it: LCMV minigenome vRNP cell assay, Gaussia luciferase reporter; series mostly up to 57.5 µM; activity change, negative = inhibition: at the top concentration. A general note: Quantitative high-throughput screening tests each substance at several concentrations.
Chain of Nucleoprotein (Lymphocytic choriomeningitis virus (strain Armstrong)) (P09992 whole entry, looked up): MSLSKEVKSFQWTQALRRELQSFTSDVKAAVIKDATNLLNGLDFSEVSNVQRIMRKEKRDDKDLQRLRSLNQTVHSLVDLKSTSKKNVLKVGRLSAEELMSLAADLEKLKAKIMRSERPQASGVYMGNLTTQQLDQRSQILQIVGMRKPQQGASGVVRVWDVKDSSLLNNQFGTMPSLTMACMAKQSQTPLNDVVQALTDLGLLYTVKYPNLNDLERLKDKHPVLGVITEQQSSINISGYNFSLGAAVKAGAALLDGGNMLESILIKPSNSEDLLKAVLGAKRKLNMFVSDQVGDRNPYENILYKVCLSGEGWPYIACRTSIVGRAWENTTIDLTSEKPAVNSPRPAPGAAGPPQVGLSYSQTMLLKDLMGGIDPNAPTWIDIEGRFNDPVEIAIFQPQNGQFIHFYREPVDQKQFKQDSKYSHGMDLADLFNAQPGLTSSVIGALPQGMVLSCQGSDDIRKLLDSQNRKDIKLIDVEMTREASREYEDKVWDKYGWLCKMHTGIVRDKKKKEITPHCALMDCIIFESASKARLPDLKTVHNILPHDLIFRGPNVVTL
Turning to `CCCCCCCCCCCC(=O)[O][Sn]([CH2]CCC)([CH2]CCC)[O]C(=O)CCCCCCCCCCC`, the “activity change, negative = inhibition” value is 23.1%.

Turning to `CCCCCCOc1ccccc1C(N)=O`, the “activity change, negative = inhibition” value is 1.42%.

Regarding `Nc1ccc(C(=O)O)c(O)c1`, the “activity change, negative = inhibition” value was -11.3%.

Regarding `Cc1ncc(CO)c(CN)c1O`, the “activity change, negative = inhibition” value was 26.1%.

Turning to `C=CCc1ccc(O)c(OC)c1`, the “activity change, negative = inhibition” value is 75.6%.

With `CCC(Cc1c(I)cc(I)c(N)c1I)C(=O)O` (stereo not drawn), the “activity change, negative = inhibition” value is -4.43%.

Regarding `CN(c1nccc(=O)[nH]1)C1CCN(c2nc3ccccc3n2Cc2ccc(F)cc2)CC1`, the Potency entry is “inactive”.

`c1ccc2c(CC3=NCCN3)cccc2c1`: the “activity change, negative = inhibition” value is -0.595%.

For `CCN1CCC[C@H]1CNC(=O)c1cc(S(N)(=O)=O)ccc1OC`, the Potency entry was “inactive”.

Regarding `CCN(CC)CC#CCOC(=O)C(O)(c1ccccc1)C1CCCCC1` (stereo not drawn), the “activity change, negative = inhibition” value is 3.63%.

Take `O=c1[nH]c(=O)n([C@H]2CCCO2)cc1F`: the “activity change, negative = inhibition” value was 21.2%.

Regarding `Cc1c(C(=O)NCCO)[n+](=O)c2ccccc2n1[O-]`, the “activity change, negative = inhibition” value is 12.1%.

As to `CC(C)(C)NCC(O)COc1ccc(NC(=O)NC2CCCCC2)cc1` (stereo not drawn), the “activity change, negative = inhibition” value was -1.8%.

For `NS(=O)(=O)c1cc(Cl)c(Cl)c(S(N)(=O)=O)c1`, the “activity change, negative = inhibition” value was -0.304%.

Regarding `O=C(OCc1ccccc1)c1ccccc1`, the “activity change, negative = inhibition” value is 3.58%.

Consider `C/C=C1\[C@H]2C=C(C)C[C@]1(N)c1ccc(=O)[nH]c1C2`, for which the “activity change, negative = inhibition” value is 13.6%.

`COc1ccc(-c2cc(=O)c3c(O)cc(O[C@@H]4O[C@H](CO[C@@H]5O[C@@H](C)[C@H](O)[C@@H](O)[C@H]5O)[C@@H](O)[C@H](O)[C@H]4O)cc3o2)cc1O`: the “activity change, negative = inhibition” value was 13.5%.

`CCCCCN(CCCOC)C(=O)C(CCC(=O)O)NC(=O)c1ccc(Cl)c(Cl)c1` (stereo not drawn): the “activity change, negative = inhibition” value was -26.8%.

With `C[C@H]1C[C@@H]2[C@H]([C@@H](O)C[C@@]3(C)[C@H]2CC[C@]3(O)C(=O)CO)[C@@]2(C)C=CC(=O)C=C12`, the “activity change, negative = inhibition” value was 89.6%.

As for `NCCS(=O)(=O)O`, the Potency entry was “inactive”.

In the case of `CCOC(N)=O`, the “activity change, negative = inhibition” value was 15.3%.

As for `O=C(NC(Cc1cc(=O)[nH]c2ccccc12)C(=O)O)c1ccc(Cl)cc1` (stereo not drawn), the Potency entry was “inactive”.

As for `CN1CC(=O)NC1=N`, the “activity change, negative = inhibition” value is 12.8%.

As to `Cc1ccc(-c2ccccc2C#N)cc1`, the “activity change, negative = inhibition” value is -2.58%.

In the case of `O=C(OOC(=O)c1ccccc1)c1ccccc1`, the “activity change, negative = inhibition” value was -2.22%.

Take `COc1cc(/C=C/C(N)=O)cc(OC)c1OC`: the “activity change, negative = inhibition” value is 4.19%.

Consider `CN(C)CCOC(=O)COc1ccc(Cl)cc1`, for which the Potency result is “inactive”.

On to `CC(=O)OCC(=O)[C@@]1(O)CC[C@H]2[C@@H]3CCC4=CC(=O)C=C[C@]4(C)[C@@]3(F)[C@@H](O)C[C@@]21C`, for which the “activity change, negative = inhibition” value is 35.8%.

As for `Nc1ccc(C(=O)OCC(O)CO)cc1` (stereo not drawn), the “activity change, negative = inhibition” value was -2.96%.

Consider `Nc1ccc(S(=O)(=O)Nc2ccccn2)cc1`, for which the Potency entry is “inactive”.

As to `COC(=O)CCCCC(CCSS/C(CCO)=C(\C)N(C=O)Cc1cnc(C)nc1N)SC(C)=O` (stereo not drawn), the “activity change, negative = inhibition” value is -2.7%.

In the case of `CCCN1CCCC[C@H]1C(=O)Nc1c(C)cccc1C`, the “activity change, negative = inhibition” value was 15.9%.

In the case of `CC(N=C(NC#N)Nc1ccncc1)C(C)(C)C` (stereo not drawn), the Potency result is “inactive”.

With `Cn1nnc2c(C(N)=O)ncn2c1=O`, the Potency entry was “inactive”.

With `COc1ccnc(CS(=O)c2nc3ccc(OC(F)F)cc3[nH]2)c1OC` (stereo not drawn), the “activity change, negative = inhibition” value was 2.27%.

As for `CCC(=O)c1c(O)cc(O)cc1O`, the “activity change, negative = inhibition” value was 1.12%.

On to `CCOC(=O)[C@H](CCc1ccccc1)N[C@@H](C)C(=O)N1[C@H](C(=O)O)C[C@H]2CCCC[C@@H]21`, for which the “activity change, negative = inhibition” value is 5.9%.

In the case of `CC[C@]12CCCN3CCc4c(n(c5ccccc45)[C@@](O)(C(=O)OC)C1)[C@@H]32`, the Potency result is “inactive”.

(Values after PubChem BioAssay (NCATS).)
